From PubChem BioAssay
A selection: hits, their analogues and other compounds. The true share with any hit is near 7.9%.
HCV inhibitor = HCV inhibition. Potency, µM (top dose mostly 41.8 µM), without a hit: at the top dose activity change, negative = inhibition, actives largely listed as inhibitors. AID 651820. 340,000 tested, 3.4% active. Huh7.5.1 HCVcc-Cre infection, luciferase reporter, 44 h; active = well fitted inhibition curve with a large enough effect; inconclusive = small, poorly fitted or top-dose-only effect, or another doubt; inactive = no such curve, though single readings can be large or run the other way; also: potency is read from the fitted curve at half-maximal effect
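Antiviral activity was scored by luciferase reporter output from cells infected with HCVcc-Cre (~0.5 moi) in presence of compound, 44 h infection period, cells seeded 1,000/well 4 h prior.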
FMDV inh = blocks foot and mouth disease virus; Potency, µM (top dose mostly 57.9 µM), without a hit: at the top dose activity change, negative = inhibition, actives largely listed as inhibitors; FMDV antiviral cell-based qHTS; 410,000 tested, 1.2% active; AID 1159524; calls by dose curve; tested in HEK293T cells; also: read-out not given here; potency is read from the fitted curve at half-maximal effect; nearly all actives have a fitted effect of over 45% in size
HCMV antiviral = blocks human cytomegalovirus replication. HFF cells, HCMV-luciferase reporter, 72 h; stronger effect = lower value. activity change, negative = inhibition, % at 57.5 µM. 410,000 tested, 4.5% active. AID 1259415; in the data active = activity change below about -60%; inconclusive = no clear call, values can overlap the other calls; inactive = above about -39%
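Compounds were evaluated in HFFs infected with an HCMV luciferase reporter virus (MOI 1 PFU/cell). Luciferase in lysates collected 72 h post infection served as the replication measure.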
LASV entry inh = Lassa virus entry inhibition | Lassa virus pseudotype entry inhibition, cell reporter | Potency, µM (titrated, usually from 37.9 µM), inactives show at the top dose activity change, negative = inhibition, hits mostly inhibitors | 300,000 tested, 1.2% active; calls by dose curve; tested in HEK293 cells; also: potency is read from the fitted curve at half-maximal effect; nearly all actives have a fitted effect of over 50% in size
MARV entry inh = inhibitors of Marburg virus binding or cell entry; Potency, µM (top dose mostly 37.8 µM), for inactives: at the top dose activity change, negative = inhibition, hits mostly inhibitors; 300,000 tested, 1.8% active; Marburg virus pseudotyped entry inhibition, cell reporter; AID 540276; calls by dose curve; tested in HEK293 cells; also: potency is read from the fitted curve at half-maximal effect
* marks the source's active call; other numbers are inactive results; ? = inconclusive; / = no result shown; ! = not confirmed by another sample; [ ] = remark or other dose. % is scaled to controls: 0 for no effect and ±100 for the full control effect.

SMILES	HCV inhibitor	FMDV inh	HCMV antiviral	LASV entry inh	MARV entry inh
C[C@]12CCC(=O)C[C@@H]1CC[C@@H]1[C@@H]2CC[C@]2(C)[C@@H](C(=O)COC(=O)CCC(=O)O)CC[C@@H]12	18%	-15%	-61*!	4%[46.1 µM]	0%[46.1 µM]
COc1cccc(Nc2ncc3nc(-c4cn(C)c5ccccc45)c(=O)n(C[C@H]4CCCO4)c3n2)c1	/	-16%	/	/	/
CCc1ccc(CN(C)C(=O)C2CCC(=O)N(CC3CCCCC3)C2)cc1 (stereo not drawn)	6%	-10%	20	?	4%
COc1cc(/C=C/C(=O)c2ccc3c(c2)OCCO3)cc(Br)c1OCC(=O)N(C)C	7.1µM*	7.9µM*	-97*	-23%	?
CC1Cc2cc(S(=O)(=O)N3CCN(c4cccc(Cl)c4)CC3)ccc2N1C(=O)C1CC1 (stereo not drawn)	?	-7%	-26	?	-18%[46.1 µM]
CCCOc1ccc(CNC(=S)Nc2ccccc2)cc1Cl	16µM*	-5%	-3	-9%[46.1 µM]	?
NNC(=O)Cn1c(COc2ccc(Cl)cc2)nc2ccccc21	11µM*	19%	-9	-4%	1%
COc1cc2ccccc2cc1C(=O)Nc1ccc(N2CCN(C)CC2)cc1	13µM*	30%	6	?	?
Cc1csc2nc(-c3ccc(NS(=O)(=O)c4cc(F)ccc4F)cc3)cn12	/	8%	-22	15%[46.1 µM]	/
CN(C)S(=O)(=O)c1cccc(NC(=O)COC(=O)CCSc2ccc(Cl)cc2)c1	-4%	43%	-8	11%	7%
Cc1cnc(C(=O)OCC(=O)c2cc(C)n(C)c2C)cn1	-5%	14%	14	/	/
CC(C)(C)OC(=O)N1CCCC(C(=O)Nc2cccc(C(=O)NCCCc3ccccc3)c2)C1 (stereo not drawn)	?	0%	-2	/	?
CCCC[C@]12Cc3cc(C#N)ccc3[C@H](O1)c1c(c3cc(F)ccc3oc1=O)O2	/	/	/	/	29%[14.2 µM]
COc1cc(NC(=O)CCc2c(C)noc2C)c(C(=O)O)cc1OC	/	-7%	-7	/	/
CCN1CCN(c2nnc(-n3cccc3C(=O)NCc3ccccc3OC)s2)CC1	/	3%	?	-17%[46.1 µM]	/
CCOc1ccc(C(=O)Nc2ccc3nc(Nc4cccc(C(F)(F)F)c4)cc(C)c3c2)cc1OCC	/	0%	-62*	0%[46.1 µM]	/
OCCC#Cc1ccc(F)c(-c2noc3ccccc23)c1	/	/	-10	/	/
CCOC(=O)CSC1=C(C#N)C(=O)NC(c2ccc(OC)c(OC)c2)S1 (stereo not drawn)	13%	28µM*	7	3%	12%
CN(c1ccccc1)S(=O)(=O)c1cccc(NC(=O)CCNC(=O)c2ccc(Cl)cc2)c1	?	32µM*	77	?	-31%
CCN(CC)c1ccc(/C=N\NC(=O)c2cccc3cc[nH]c23)cc1	?	16%	-63*	?	-8%
O=S1(=O)c2ccccc2N(Cc2ccccc2)c2ccccc21	/	-9%	10	11%[46.1 µM]	/
Cc1nc2ccccn2c1C(=O)NCc1ccc2c(c1)OCO2	?	/	-61*	3%	-10%
CC(C)C(=O)Nc1ccc2nc(SCC(=O)N3CCc4ccccc43)sc2c1	/	35µM*	-11	-6%[46.1 µM]	-19%[46.1 µM]
COc1ccc(NC(=O)COC(=O)C(NC(=O)c2ccc(C)cc2)C(C)C)cn1 (stereo not drawn)	-17%	6%	-5	3%	-2%
O=C(CCn1c(=O)c2cccn2c2cccnc21)NCc1cccc(Cl)c1	13%	2%	?	28%[46.1 µM]	11%[46.1 µM]
SMILES	HCV inhibitor	FMDV inh	HCMV antiviral	LASV entry inh	MARV entry inh
Cn1c(=O)c2c(nc(N/N=C/c3ccncc3)n2Cc2ccccc2)n(C)c1=O	-10%	?	46	-25%	-26%
Cc1nn(CCC(=O)NCc2ccc(N(C)C)cc2)c(=O)c2nn(-c3ccccc3)c(C)c12	-9%	-17%	-63*!	4%[46.1 µM]	/
CCN1CCN(c2ncc3c(n2)CC(c2ccc(OC)c(OC)c2)CC3=O)CC1 (stereo not drawn)	?	20µM*	?	?	?
CCOC(=O)c1sc(NC(=O)c2ccc(S(=O)(=O)N(C)C)cc2)cc1C	11µM*	?	-87*	-20%	-36%
Cc1noc(C)c1CSCC(=O)Nc1cc(Cl)ccc1N1CCCCC1	10µM*	0%	-25	?	?
CCOc1ccc(NC(=O)Cn2nnc(C(=O)NCCc3ccccc3)c2N)cc1	/	-15%	-37	5%[46.1 µM]	5%[46.1 µM]
CCC(NC(=S)NCc1ccc(F)cc1)c1ccc(C)cc1 (stereo not drawn)	-16%	3%	-35	?	10µM*
CC1CCCC(C)N1CCCNC(=O)c1ccc2nc(N3CCOCC3)sc2c1 (stereo not drawn)	-12%	-19%	38	/	/
N#CCc1ccc(OC(=O)c2ccncc2)cc1	24%	-1%	26	10%[46.1 µM]	-7%[46.1 µM]
CC(=O)c1cccc(NC(=O)Nc2c(C)n(C)n(-c3ccccc3)c2=O)c1	/	-29%	-15	-5%[46.1 µM]	3%[46.1 µM]
O=C(Nc1ccc2oc(-c3ccncc3)nc2c1)c1ccc(F)cc1	22µM*	-26%	?	-5%	-6%
CC(=O)Nc1ccc(S(=O)(=O)N2CCN(S(=O)(=O)c3ccccc3)CC2)cc1	20%	-9%	68	/	/
CN(C)CC#Cc1cccc(-c2nc(C(=O)O)cc3c2[C@@H](CCO)N(S(=O)C(C)(C)C)C3)c1 (stereo partly drawn)	/	-17%	-14	/	/
CCC/C(=N/Nc1ccc(Cl)cc1)c1cnnc(-c2ccccc2)n1	14µM*	-11%	/	-11%	?
CC(C)(C)OC(=O)N1CCN(c2ccc(CNC(=O)c3ccc(Cl)cc3)cc2)CC1	?	25µM*	-95*	?	?
Cc1cc(C)nc(Nc2ccccc2Br)n1	-4%	5%	-17	13%	23%
COc1ccc(NC(=O)c2oc3ccc(S(=O)(=O)N4CCC5(CC4)OCCO5)cc3c2C)cc1	13µM*	13µM*	-17	?	21µM*!
Oc1ccc(-c2nc3ccccn3c2Nc2ccc3c(c2)OCCO3)cc1	/	5%	10	17%[46.1 µM]	?
COc1cccc(Cl)c1NC(=O)N1CCN(c2ccnc3cc(Cl)ccc23)CC1	?	-24%	?	/	/
c1ccc(-c2nc(-n3ccnc3)nc(-n3ccnc3)n2)cc1	?	?	?	-15%	?
Cc1ccc(NC(=S)NC(C)CCc2ccccc2)cc1C (stereo not drawn)	?	-7%	-71*	-9%	-21%
CC(C)(C)C(=O)Nc1cccc(-c2nc3ccccc3c(=O)o2)c1	23%	/	11	?	-12%
Cc1ccc2c(c1)c1ncnc(N3CCOCC3)c1n2C	?	-18%	47	?	?
O=S(=O)(NCc1ccccc1)NCc1ccccc1	3%	21%	-68*	6%[46.1 µM]	?
COc1ccc(C(NC(C)=O)c2ccc3cccnc3c2O)c(OC)c1 (stereo not drawn)	5µM*	0%	/	6.3µM*	?
CCOc1ccc(C(C)=O)cc1CC(C(N)=O)C(N)=O	18%	-5%	0	2%	?
